Data from PubChem BioAssay (Tox21).
Records with an inconclusive call do not appear. Where a call stands in place of a potency, no number is given. Calls of active or inactive are those of the source. Calls come from the whole dose curve; as a rule, active = well fitted cell-killing curve with a large enough effect in the repeat runs; inconclusive = weak or mixed curves, or effect the other way; inactive = flat fitted curve, though single readings scatter.

Assay: cAMP Responsive Elements (CRE) small molecule agonists, cell-based qHTS assay: qHTS cell viability counter screen (AID 2060914); note: nearly all actives have a fitted effect of over 50% in size
Settings: CRE-bla HEK293T viability, CellTiter-Glo luminescence, 5 h; series mostly up to 92.4 µM
Summary of the method: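 CRE-bla HEK293T cells in 10% dialyzed FBS medium were exposed to compounds for 3 h at 37C after 18 h plating. CellTiter-Glo was then added in the same wells, and luminescence was read after 30 min at room temperature.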
Potency is the fitted concentration of half-maximal effect.

| SMILES | Potency |
| --- | --- |
| Cc1ccc(N)cc1 | inactive |
| CCCn1cc[n+](C)c1 | inactive |
| CC(C#N)CCC#N (configuration not stated) | inactive |
| COC(=O)c1ccc(CBr)cc1 | inactive |
| CC(=O)CN(CC(C)=O)N=O | inactive |
| CC(C)OC(=O)Nc1cccc(Cl)c1 | inactive |
| Cc1cc(Cl)ccc1OCC(=O)O | inactive |
| CNC(=S)S | inactive |
| Cc1ccc(N=C=O)cc1N=C=O | inactive |
| ClCC(Cl)(Cl)Cl | inactive |
| CCCCNC(=O)n1c(NC(=O)OC)nc2ccccc21 | inactive |
| CCC[CH2][Sn]([CH2]CCC)([CH2]CCC)[O][Sn]([CH2]CCC)([CH2]CCC)[CH2]CCC | 1.34 µM (active) |
